Assay outcomes deposited in PubChem BioAssay by National Center for Advancing Translational Sciences (NCATS).
G9a block: inhibitors of human histone lysine methyltransferase G9a; Q96KQ7; G9a H3K9 monomethylation, AlphaScreen, 2 h; Potency, µM (series often up to 102 µM), most hits filed as inhibitors; 350,000 compounds, 8.8% hits; note: nearly all actives have a fitted effect of over 75% in size
Target sequence (Q96KQ7 913-1193 limits assumed): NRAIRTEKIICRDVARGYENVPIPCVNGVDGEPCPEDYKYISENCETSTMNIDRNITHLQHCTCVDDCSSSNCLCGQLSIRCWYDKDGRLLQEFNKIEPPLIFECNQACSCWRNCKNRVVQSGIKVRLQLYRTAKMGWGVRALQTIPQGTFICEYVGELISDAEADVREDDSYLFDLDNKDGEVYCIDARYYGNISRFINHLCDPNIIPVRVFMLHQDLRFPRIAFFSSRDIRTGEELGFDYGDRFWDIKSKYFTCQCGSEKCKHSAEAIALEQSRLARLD
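Using a bead-based AlphaScreen, monomethylated H3K9 product from 2 h room-temperature reactions (G9a 20 nM, peptide 500 nM, SAM 20 uM) was detected with 0.5 ug/mL rabbit anti-H3K9me1 antibody.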
HP1b chromo inh: HP1-beta chromodomain-methylated histone interaction inhibition; AlphaScreen HP1-beta / biotin-H3K9me3 peptide binding; 390,000 compounds, 0.56% hits; AID 540317; Potency, µM (highest dose often 114 µM), actives largely listed as inhibitors; note: nearly all actives have a fitted effect of over 70% in size
Target sequence (P83916 whole entry, looked up): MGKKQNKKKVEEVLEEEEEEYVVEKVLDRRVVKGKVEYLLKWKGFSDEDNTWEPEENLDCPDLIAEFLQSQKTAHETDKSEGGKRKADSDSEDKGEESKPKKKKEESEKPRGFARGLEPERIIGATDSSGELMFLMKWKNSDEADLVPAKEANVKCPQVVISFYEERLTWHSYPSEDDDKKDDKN
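HP1-beta protein (50 nM final) preincubated 30 min at room temperature with biotinylated H3(1-18)K9me3 peptide (50 nM) in PBS pH 7.4, 0.01% Tween-20, then compound added for 30 min. AlphaScreen streptavidin donor/nickel chelate acceptor beads (10 ug/mL final), 30 min dark, luminescence read.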
CtBP-E1A inh: blocks the CtBP interaction with E1A | AlphaScreen GST-E1A/His-CtBP binding, 1536-well; active compounds read low | activity change, % (concentration not given with the values) | 340,000 compounds, 0.49% hits; in the data active = activity change below about -65%; inconclusive = mostly about -30% to -63%
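Steps: dispense buffer (Tris pH 8.0, NaCl 300 mM, TCEP 1 mM, BSA, Tween 20); add 5X protein mix (GST-E1A, His-CtBP, 125 nM each); pin 23 nL compound; 2 h at 37 °C, dark; add 5X beads (50 ug/mL); 1 h; read.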
JMJD2A Tudor: JMJD2A Tudor domain (human) inhibition. AID 504339. O75164. Potency, µM (series often up to 114 µM), hits mostly inhibitors. 390,000 compounds, 4.4% hits. AlphaScreen JMJD2A-Tudor / H3K4me3 peptide binding; note: nearly all actives have a fitted effect of over 50% in size
BAZ2B inh: blocks human BAZ2B; Q9UIF8; AlphaScreen BAZ2B-H3K14Ac peptide displacement; Potency, µM (series often up to 114 µM), most hits filed as inhibitors; 360,000 compounds, 4.4% hits; note: nearly all actives have a fitted effect of over 60% in size
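AlphaScreen luminescence quantifies BAZ2B engagement of H3K14Ac peptide; the protein and biotinylated peptide are both at 50 nM final, buffer PBS pH 7.4 with 0.01% Tween-20, all steps at room temperature.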
Six1-Eya2 blk: inhibitors of human Six1/Eya2 interaction. Q15475+O00167. AlphaScreen GST-Six1/His-Eya2 binding, biochemical; active compounds read low. activity change, % (concentration not given with the values). 360,000 compounds, 0.56% hits. AID 651725; in the data active = activity change below about -65%; inconclusive = mostly about -30% to -63%
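AlphaScreen luminescence read after one hour at 37 °C in darkness. Pin-transferred compounds met GST-Six1 and His-Eya2 protein (5X stock 250 nM/500 nM) plus glutathione donor and Ni-chelate acceptor beads (5X, 50 ug/mL).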
Numbers stand for hits; n = inactive; u = inconclusive; x = not tested or not shown; [ ] = remark or other dose. Hits are enriched below; roughly 10% of the tested compounds scored in any of these assays. Unless noted, calls come from the whole dose curve; as a rule, active = well fitted inhibition curve with a large enough effect; inconclusive = small, poorly fitted or top-dose-only effect; inactive = no such curve, though single readings can be large or run the other way.

SMILES | G9a block | HP1b chromo inh | CtBP-E1A inh | JMJD2A Tudor | BAZ2B inh | Six1-Eya2 blk
Cc1nc(SCC(=O)NCc2ccco2)c2c(C)c(C)sc2n1 | n[12.7 µM] | n | n | n | n | n
COCCn1nnnc1CN1CCSCC1 | u | n | n | n | n | n
CC(C)Oc1ccccc1OCCN(C)C | 13µM | u | n | 32µM | 45µM | n
CCCC(=O)Nc1ccc(C(N)=O)cc1 | n | n | n | n | n | n
O=C(C1CCN(Cc2cc(Cl)ccc2O)CC1)N1CCN(Cc2ccccc2)CC1 | u | u | n | 3.55µM | u | n
CN1C(=O)C(=O)/C(=C(/O)c2ccc(Br)cc2)C1c1ccc(Cl)cc1 (stereo not given) | n[0.501 µM] | n | n | n | n | n
Cc1cccc(/C=N/NC(=O)c2c(-c3ccccc3)noc2C)c1O | x | n | u | u | 25µM | n
OC[C@@H]1CN(Cc2ccc(-c3ccccc3)cc2)C[C@H](n2cnc3c(NCc4ccco4)ncnc32)O1 | x | x | n | x | x | n
COC(=O)[C@@]12C[C@@H](CC(=O)NCC3CCCCC3)C(=O)N(Cc3ccco3)C1=CCC(C)(C)C2 | x | x | n | x | x | n
COc1cccc(C(=O)NNC(=O)C(=O)N2CCCCC2)c1 | 50µM | n | n | n | n | n
NC(=S)NC1CCS(=O)(=O)C1 (stereo not given) | n | n | n | n | n | n
Cc1ccc(S(=O)(=O)n2ccc3c(OCCOCCSCC(NC(=O)OC(C)(C)C)C(=O)O)cccc32)cc1 (stereo not given) | n[12.7 µM] | n | n | n | 50µM | n
O=C(Nc1cc(C(F)(F)F)ccc1Cl)c1ccncc1 | n | n | n | n | n | n
Cc1ccc(C(=S)N2CCCCCC2)cc1 | 10µM | n | n | n | n | n
CC(C)CC(NC(N)=O)C(=O)OCC(=O)Nc1ccc(OC(F)F)cc1 (stereo not given) | n | n | n | 40µM | n | n
O=c1[nH]c(=S)n(-c2ccc(Br)cc2)c2ncccc12 | x | n | n | n | x | n
Cc1cc(CNCCN(C)C)c(C)n1-c1cc(S(=O)(=O)N2CCOCC2)ccc1N1CCCC1 | x | n | n | 8.9µM | x | n
O=[N+]([O-])c1ccc(CN2CCN(c3nc4ccccc4s3)CC2)cc1 | n | n | n | n | u | n
Cc1ccc2oc(C(=O)Nc3c(C(=O)Nc4cccc(Cl)c4)oc4ccccc34)cc(=O)c2c1 | n | n | x | n | n | x
O=C(c1cc(=O)[nH]c2ccccc12)N(Cc1nnc(-c2ccccc2Cl)o1)C1CC1 | 50µM | n | n | n | n | n
Cc1ccccc1NC(=O)CCC(=O)N/N=C/c1cc([N+](=O)[O-])ccc1O | n | n | -88.1 | n | u | -79.3
CN1CCN(c2ccc(NC(=O)c3ccc(-c4ccc(Cl)cc4)o3)cc2)CC1 | x | n | u | u | 8.9µM | n
CCCCn1c(=O)c(CCC(=O)OC(C)C(=O)Nc2cccc(Cl)c2Cl)nc2ccccc21 (stereo not given) | n | n | n | n | n | n
O=[N+]([O-])c1ccc(/C([O-])=C(/C(=S)NCc2ccco2)[n+]2ccccc2)cc1 | 35µM | n | n | n | u | n
COc1ccc2cc(C(=O)CS(=O)(=O)c3ccccc3)c(=O)oc2c1 | n | n | x | n | n | n
SMILES | G9a block | HP1b chromo inh | CtBP-E1A inh | JMJD2A Tudor | BAZ2B inh | Six1-Eya2 blk
CC1CCc2nc(-c3cc4c(ccc5ccccc54)oc3=O)sc2C1 (stereo not given) | x | n | x | n | x | x
COc1ccc(-n2c(-c3ccc(C(C)(C)C)cc3)n[nH]c2=S)c(OC)c1 | x | x | n | x | x | n
COc1ccc(/C=C2\SC(=S)N(CCCC(=O)Nc3ccc(C(=O)O)cc3)C2=O)cc1OC | x | n | n | u | 50µM | n
Cc1ccc2[nH]c(C(=O)N3CCN(C(c4ccccc4)c4ccccc4)CC3)cc2c1 | x | n | n | n | n | n
O=C(CC1(O)C(=O)Nc2ccccc21)c1cccc(-n2cccc2)c1 (stereo not given) | u | n | n | u | 50µM | n
COc1ccc2ccccc2c1C1CC(=O)N2CN(C)CSC2=C1C#N (stereo not given) | 1.6µM | u | n | 28µM | u | n
CCOC(=O)CSc1nnc2n(-c3ccccc3)c(=O)c3c4c(sc3n12)COC(C(C)C)C4 (stereo not given) | n | n | x | n | n | x
CNc1ccnc(-c2ccccc2C)n1 | n[0.501 µM] | x | x | x | x | x
O=C(NNC(=O)c1ccccn1)c1cccc([N+](=O)[O-])c1 | n | n | -66 | n | u | -82
O=C(/C=C/c1ccco1)NCc1ccccn1 | 35µM | n | x | n | n | n
COc1ccc(NC(=O)c2nc(-c3ccc(C)cc3)n3c2CCCCC3)cc1 | u | n | x | n | n | x
COc1ccc(C)cc1NC(=O)NNC(=O)C(C)Oc1ccc([N+](=O)[O-])cc1 (stereo not given) | n | n | n | n | n | n
O=C(N/N=C/c1cccnc1)c1cccc(S(=O)(=O)Nc2cccc(Cl)c2)c1 | n | n | n | n | n | n
COc1ccc(C(=O)Nc2ccc(C(=O)N3CCCCC3)cc2)cc1OC | n | n | n | n | n | n
CCOC(=O)c1c(-c2ccc(C)cc2)csc1NC(=O)c1nc(SC(C)C)ncc1Cl | 13µM | n | x | n | n | x
Cc1ccc(C(c2ccc(C)o2)c2cccc([N+](=O)[O-])c2O)o1 | 40µM | u | u | 50µM | 40µM | u
O=C(NCc1cccc(Cl)c1)c1cccc(C(F)(F)F)c1 | n | n | n | n | n | n
CCOc1cc(/C=N/NC(=O)c2cccc(S(=O)(=O)N3CCCC3)c2)ccc1OCC(=O)N(C)C | n | n | n | n | n | n
O=C(NC1CCCCC1)c1cc2c(cc1Cl)N1CCCCCC1=NS2(=O)=O | 50µM | n | n | n | n | n
COc1ccc(Nc2oc(-c3ccco3)nc2S(=O)(=O)c2ccc(F)cc2)cc1 | 45µM | n | x | u | u | n
COc1ccc(OC)c(NC(=O)C2CCN(S(=O)(=O)c3c(C)noc3/C=C/c3ccc(C)cc3)CC2)c1 | n | n | x | n | n | x
Cc1nnnn1/C(=C\c1ccccc1)C(=O)OCC(=O)Nc1ccc(Cl)cc1F | 50µM | n | n | n | n | n
O=C(CCN1C(=O)/C(=C/c2ccc(F)cc2)SC1=S)NCCCn1ccnc1 | 50.1µM | n | x | n | u | n
CC(=O)c1c(C)[nH]c(C(=O)OCC(=O)Nc2ccc(Cl)c(S(=O)(=O)N(C)C)c2)c1C | x | n | x | n | 71µM | n
CCOC(=O)c1c(C)[nH]c(C(=O)N2CCN(c3ccc(OC)cc3)CC2)c1C | 45µM | n | n | u | 40µM | n
CN1CCc2c(sc(/N=C/c3cc(C(C)(C)C)ccc3O)c2C#N)C1 | u | n | n | u | u | n
COc1cc(Cl)c(C)cc1NC(c1ccccc1)c1nnc(-c2ccccc2Cl)o1 (stereo not given) | n | n | x | n | n | x
CCOc1ccc(CC(=O)NNC(=S)Nc2ccccc2)cc1Br | 25µM | n | n | n[11.4 µM] | n | n
